The campaign covered roughly 5,500 compounds. About 2,000 (36%) were called active. Inconclusive results (about 18%) are left out. Rule as the data show it: active = normalized growth mostly below about 0.91 (no sharp cut-off); inconclusive = no clear call, values can overlap the other calls; inactive = mostly above about 0.92. The list shows a part of the results.
Assay: chemical genetic growth profiling, strain panel (AID 1159580);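 also: tested at 20 µM; growth read once vehicle control cultures reached saturation at 30 °C; 1 = growth at the plate median or of vehicle wells; lower values mean less growth of the strain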
Details: growth OD

Measured: normalized growth

COC1=C(OC)C(=O)C(C/C=C(\C)CC/C=C(\C)CC/C=C(\C)CC/C=C(/C)CC/C=C(\C)CC/C=C(\C)CC/C=C(\C)CC/C=C(\C)CC/C=C(\C)CCC=C(C)C)=C(C)C1=O
inactive: S. cerevisiae deletion strains, locus YJR043C, strain POL32, stronger effect = lower value 1.03 | S. cerevisiae deletion strains, locus YJR066W, strain TOR1, stronger effect = lower value 0.982 | S. cerevisiae deletion strains, locus YKL009W, strain mrt4, stronger effect = lower value 1.07 | S. cerevisiae deletion strains, locus YKL068W, stronger effect = lower value 0.99 | S. cerevisiae deletion strains, locus YKL085W, strain MDH1 (second series), stronger effect = lower value 1 | S. cerevisiae deletion strains, locus YKL085W, strain MDH1, stronger effect = lower value 1 | S. cerevisiae deletion strains, locus YKL160W, strain elf1, stronger effect = lower value 0.988 | S. cerevisiae deletion strains, locus YKR001C, strain vps1, stronger effect = lower value 0.999 | S. cerevisiae deletion strains, locus YKR026C, strain gcn3, stronger effect = lower value 0.986 | S. cerevisiae deletion strains, locus YKR091W, strain srl3, stronger effect = lower value 0.98 | S. cerevisiae deletion strains, locus YLL001W, strain dnm1, stronger effect = lower value 0.974 | S. cerevisiae deletion strains, locus YLL026W, stronger effect = lower value 1 | S. cerevisiae deletion strains, locus YLL041C, strain sdh2, stronger effect = lower value 0.973 | S. cerevisiae deletion strains, locus YLR027C, strain aat2, stronger effect = lower value 0.988 | S. cerevisiae deletion strains, locus YLR039C, strain RIC1, stronger effect = lower value 1.04 | S. cerevisiae deletion strains, locus YLR058C, strain SHM2, stronger effect = lower value 0.985 | S. cerevisiae deletion strains, locus YLR102C, strain apc9, stronger effect = lower value 0.994 | S. cerevisiae deletion strains, locus YLR113W, strain HOG1, stronger effect = lower value 0.986 | S. cerevisiae deletion strains, locus YLR221C, strain rsa3, stronger effect = lower value 0.97 | S. cerevisiae deletion strains, locus YLR258W, strain gsy2, stronger effect = lower value 0.982 | S. cerevisiae deletion strains, locus YLR262C, strain YPT6 (second series), stronger effect = lower value 0.942 | S. cerevisiae deletion strains, locus YLR262C, strain YPT6, stronger effect = lower value 0.972 | S. cerevisiae deletion strains, locus YLR268W, strain sec22, stronger effect = lower value 1.03 | S. cerevisiae deletion strains, locus YLR320W, strain mms22, stronger effect = lower value 0.991 | S. cerevisiae deletion strains, locus YLR330W, strain CHS5, stronger effect = lower value 1.01 | S. cerevisiae deletion strains, locus YLR342W, strain FKS1 (second series), stronger effect = lower value 1.1 | S. cerevisiae deletion strains, locus YLR342W, strain FKS1, stronger effect = lower value 0.96 | S. cerevisiae deletion strains, locus YLR357W, strain rsc2, stronger effect = lower value 0.987 | S. cerevisiae deletion strains, locus YLR370C, strain arc18, stronger effect = lower value 0.953 | S. cerevisiae deletion strains, locus YLR371W, strain rom2, stronger effect = lower value 0.99 | S. cerevisiae deletion strains, locus YLR384C, strain iki3, stronger effect = lower value 0.988 | S. cerevisiae deletion strains, locus YLR418C, strain cdc73, stronger effect = lower value 0.997 | S. cerevisiae deletion strains, locus YML016C, strain PPZ1, stronger effect = lower value 1.01 | S. cerevisiae deletion strains, locus YML032C, strain rad52, stronger effect = lower value 0.971 | S. cerevisiae deletion strains, locus YML120C, strain ndi1, stronger effect = lower value 0.985 | S. cerevisiae deletion strains, locus YML124C, strain tub3, stronger effect = lower value 0.99 | S. cerevisiae deletion strains, locus YMR058W, strain fet3, stronger effect = lower value 0.977 | S. cerevisiae deletion strains, locus YMR078C, strain ctf18, stronger effect = lower value 0.992 | S. cerevisiae deletion strains, locus YMR125W, strain sto1, stronger effect = lower value 0.972 | S. cerevisiae deletion strains, locus YMR129W, stronger effect = lower value 0.974 | S. cerevisiae deletion strains, locus YMR205C, strain PFK2, stronger effect = lower value 1.01 | S. cerevisiae deletion strains, locus YMR223W, strain ubp8, stronger effect = lower value 1.01 | S. cerevisiae deletion strains, locus YMR231W, strain pep5, stronger effect = lower value 0.981 | S. cerevisiae deletion strains, locus YMR307W, strain GAS1, stronger effect = lower value 1.13 | S. cerevisiae deletion strains, locus YNL067W, strain RPL9B, stronger effect = lower value 0.995 | S. cerevisiae deletion strains, locus YNL071W, strain lat1, stronger effect = lower value 0.965 | S. cerevisiae deletion strains, locus YNL183C, strain NPR1, stronger effect = lower value 0.982 | S. cerevisiae deletion strains, locus YNL209W, strain ssb2, stronger effect = lower value 0.971 | S. cerevisiae deletion strains, locus YNL233W, strain BNI4, stronger effect = lower value 1 | S. cerevisiae deletion strains, locus YNL248C, strain rpa49, stronger effect = lower value 0.974 | S. cerevisiae deletion strains, locus YNL250W, strain rad50, stronger effect = lower value 0.985 | S. cerevisiae deletion strains, locus YNL271C, strain bni1, stronger effect = lower value 1.02 | S. cerevisiae deletion strains, locus YNL298W, strain CLA4, stronger effect = lower value 0.998 | S. cerevisiae deletion strains, locus YNL307C, strain MCK1, stronger effect = lower value 0.995 | S. cerevisiae deletion strains, locus YNL322C, strain KRE1 (second series), stronger effect = lower value 0.958 | S. cerevisiae deletion strains, locus YNL322C, strain KRE1, stronger effect = lower value 0.994 | S. cerevisiae deletion strains, locus YNR049C, strain mso1, stronger effect = lower value 0.971 | S. cerevisiae deletion strains, locus YNR052C, strain pop2, stronger effect = lower value 1 | S. cerevisiae deletion strains, locus YOL012C, strain htz1 0.872 | S. cerevisiae deletion strains, locus YOL147C, strain pex11, stronger effect = lower value 1 | S. cerevisiae deletion strains, locus YOR001W, strain rrp6, stronger effect = lower value 0.932 | S. cerevisiae deletion strains, locus YOR061W, strain CKA2, stronger effect = lower value 0.981 | S. cerevisiae deletion strains, locus YOR069W, strain VPS5, stronger effect = lower value 1.01 | S. cerevisiae deletion strains, locus YOR070C, strain gyp1, stronger effect = lower value 0.975 | S. cerevisiae deletion strains, locus YOR080W, strain dia2, stronger effect = lower value 0.999 | S. cerevisiae deletion strains, locus YOR083W, strain WHI5, stronger effect = lower value 0.998 | S. cerevisiae deletion strains, locus YOR106W, strain vam3, stronger effect = lower value 0.973 | S. cerevisiae deletion strains, locus YOR136W, strain idh2, stronger effect = lower value 0.998 | S. cerevisiae deletion strains, locus YOR144C, strain elg1, stronger effect = lower value 0.987 | S. cerevisiae deletion strains, locus YOR184W, strain ser1, stronger effect = lower value 1 | S. cerevisiae deletion strains, locus YOR231W, strain MKK1, stronger effect = lower value 1.05 | S. cerevisiae deletion strains, locus YOR265W, strain rbl2, stronger effect = lower value 0.99 | S. cerevisiae deletion strains, locus YOR270C, strain vph1, stronger effect = lower value 0.967 | S. cerevisiae deletion strains, locus YOR290C, strain snf2, stronger effect = lower value 0.992 | S. cerevisiae deletion strains, locus YOR316C, strain cot1, stronger effect = lower value 0.994 | S. cerevisiae deletion strains, locus YPL051W, strain arl3, stronger effect = lower value 1 | S. cerevisiae deletion strains, locus YPL055C, strain LGE1, stronger effect = lower value 1.02 | S. cerevisiae deletion strains, locus YPL078C, strain atp4, stronger effect = lower value 0.965 | S. cerevisiae deletion strains, locus YPL106C, strain sse1, stronger effect = lower value 0.963 | S. cerevisiae deletion strains, locus YPL240C, strain hsp82, stronger effect = lower value 0.982 | S. cerevisiae deletion strains, locus YPL241C, strain CIN2, stronger effect = lower value 0.996 | S. cerevisiae deletion strains, locus YPL256C, strain CLN2, stronger effect = lower value 1.04 | S. cerevisiae deletion strains, locus YPR119W, strain clb2, stronger effect = lower value 0.981 | S. cerevisiae deletion strains, locus YPR141C, strain kar3, stronger effect = lower value 0.981 | S. cerevisiae deletion strains, locus YPR163C, strain tif3, stronger effect = lower value 0.992 | S. cerevisiae deletion strains, locus YPR167C, strain met16, stronger effect = lower value 0.982 | S. cerevisiae deletion strains, strain wtn01, stronger effect = lower value 1.02 | S. cerevisiae strains, strain wild type, stronger effect = lower value 1.01
